# Experimental data as given in PubChem BioAssay (NCI).
# This is part of a sample that, as a whole, favours compounds with a hit. Of some 83,000 tested, about 20% had one in any assay.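 For each line, cells grew in 96-well plates with the test compound present at a single concentration for 48 hours.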 The source made the active and inactive calls. How the source made its calls: active means growth percent below 10; inactive means the rest.
# System: T-47D breast
# Assay: NCI-60 one-dose screen, 48 h (100 = growth as untreated, 0 = no growth, -100 = all killed)
# Conditions: 10 µM unless noted
row,Compound,growth
1,COc1ccc(-c2nc3ccc(-c4nc5ccc(N6CCN(c7ccncc7)CC6)cc5[nH]4)cc3[nH]2)cc1OC,6.91% (active)
2,CSc1nc(NCc2ccccc2)c(C#N)c(-c2cccc([N+](=O)[O-])c2)n1,82.8% (inactive)
3,O=C(/C=C/c1cccc(Cl)c1)c1ccc(O)c(CN2CCN(c3cc4c(cc3F)c(=O)c(C(=O)O)cn4C3CC3)CC2)c1,44.9% (inactive)
4,CC1(C)CC[C@]2(C(=O)Nc3ccccn3)CC[C@]3(C)C(=CC[C@@H]4[C@@]5(C)C/C(=C/c6cccnc6)C(=O)C(C)(C)[C@@H]5CC[C@]43C)[C@H]2C1,12.8% (inactive)
5,COC(=O)[C@]12CCC(C)(C)C[C@H]1[C@H]1C(=O)C[C@@H]3[C@@]4(C)c5c([nH]c6ccccc6c5=O)C(C)(C)[C@@H]4CC[C@@]3(C)[C@]1(C)CC2,52.6% (inactive)
6,CC1=CC(=NN=c2cc(C)n([O-])c(C)c2)C=C(C)[N+]1=O,43.9% (inactive)
7,CCC(=O)c1ccc(Cl)s1,105% (inactive)
8,Cn1c(=O)c2c(nc3n(-c4ccc(Cl)cc4Cl)c(Sc4nc(-c5ccccc5)c(C#N)c(=O)[nH]4)cn23)n(C)c1=O,11.3% (inactive)

# System: BT-549 breast
# Assay: as above
# Conditions: 10 µM unless noted
row,Compound,growth
1,COc1cccc(-c2nc3sccn3c2-c2ccnc(NCCCNS(=O)(=O)c3c(Cl)cccc3Cl)c2)c1,43.2% (inactive)
2,CC1=NN(c2nc(-c3ccc(Cl)cc3)c(C#N)c(N3CCOCC3)n2)C(=O)C1,66.1% (inactive)
3,Cc1nc2c3c(-c4ccccc4)c(-c4ccccc4)oc3ncn2n1,101% (inactive)
4,C=CC(=O)Nc1cccc(-c2nc(SC)nc(NCc3ccccc3)c2C#N)c1,44.3% (inactive)
5,N#Cc1c(N)n(CCNC(=O)c2ccccc2)c2nc3ccccc3nc12,140% (inactive)
6,C=C(C)[C@@H]1CC[C@]2(C(=O)OC)CC[C@]3(C)[C@H](CC[C@@H]4[C@@]5(C)C/C(=C/c6cccc(I)c6)C(=O)C(C)(C)[C@@H]5CC[C@]43C)[C@@H]12,101% (inactive)
7,Cc1c(/C=C/[N+](=O)[O-])ccc2c1[nH]c1ccccc12,59.2% (inactive)
8,COc1cc(/C=C/c2cc(O)c3cc(C(C)=O)c(=O)oc3c2)cc2c1O[C@]1(C)CC[C@@H](O)C(C)(C)[C@H]1C2,35% (inactive)
9,CCCOc1ccc2nc(NC(=O)OC)[nH]c2c1,33.4% (inactive)
10,COc1cc(/C=C/C(=O)c2ccc(O)c(CN3CCN(c4cc5c(cc4F)c(=O)c(C(=O)O)cn5C4CC4)CC3)c2)cc(OC)c1OC,31.8% (inactive)
11,C=CCSSc1ncnc2c1ncn2C1OC(CO)C(O)C1O (configuration not stated),54.8% (inactive)
12,COc1cc2nc(N3CCCC3)nc(NCc3ccccc3)c2cc1OC,70.5% (inactive)
13,CC[C@H]1OC(=O)[C@H](C)[C@@H](O[C@H]2C[C@@](C)(OC)[C@@H](O)[C@H](C)O2)[C@H](C)[C@@H](O[C@@H]2O[C@H](C)C[C@H](N(C)C)[C@H]2O)[C@](C)(O)C[C@H](C)CN(C)[C@H](C)[C@@H](O)[C@]1(C)O,98.4% (inactive)
14,CSc1nc(NCCN2CCOCC2)c(C#N)c(-c2cccc([N+](=O)[O-])c2)n1,94.2% (inactive)
15,CC(C)c1c(C(=O)c2ccccc2)c(-c2ccccc2)c(-c2ccc(F)cc2)n1CC[C@@H](O)C[C@@H](O)CC(=O)O,70.2% (inactive)
16,N#CCCN=Nc1c(O)[nH]c2ccc([N+](=O)[O-])cc12,107% (inactive)
17,CC[C@@H]1O[C@H](O[C@@H](c2cnc[nH]2)[C@H](NC(=O)c2nc([C@H](CC(N)=O)NC[C@@H](N)C(N)=O)nc(N)c2C)C(=O)N[C@H](C)[C@H](O)[C@H](C)C(=O)N[C@@H](C(=O)NCCc2nc(-c3nc(C(=O)NCCCCN=C(N)N)cs3)cs2)[C@@H](C)O)[C@H](O[C@@H]2O[C@H](CO)[C@H](O)[C@H](OC(N)=O)[C@@H]2O)[C@H](C)[C@@H]1C,78.3% (inactive)
18,COc1cc2nc(N3CCCC3)nc(Nc3ccccc3)c2cc1OC,-70.9% (active)
19,Nc1nc2ncc(CCNc3ccc(C(=O)O)cc3)nc2c(=O)[nH]1,124% (inactive)
20,CCCN1CCN(c2ccc3nc(-c4ccc5nc(-c6ccc(OCC)cc6)[nH]c5c4)[nH]c3c2)CC1,71.2% (inactive)

row,Compound,growth
1,COc1ccc(Nc2nc(SC)nc(-c3cccc([N+](=O)[O-])c3)c2C#N)cc1,86.9% (inactive)
2,O=C1CC(=NCC(=O)n2c(-c3ccccc3)nc3ccccc32)NN1,107% (inactive)
3,CC(C)(O)c1cn(CCCCN2C(=O)C(=O)c3ccccc32)nn1,110% (inactive)
4,CCCCCCCCCCCCC[N+](C)(C)Cc1ccccc1,-72.9% (active)
5,COc1ccc(/C=C/C(=O)c2ccc(O)c(CN3CCN(c4cc5c(cc4F)c(=O)c(C(=O)O)cn5C4CC4)CC3)c2)cc1,17.7% (inactive)
6,O=S(=O)(Nc1ccc(OC(F)F)cc1)c1ccc(-c2cnc(C3CC3)o2)cc1,63.4% (inactive)
7,N#C/C(=C\c1ccc(-c2cc(C(F)(F)F)ccc2Cl)o1)c1nc(-c2ccco2)cs1,114% (inactive)
8,O=C(O)c1ccc(N=CC(=O)c2ccc(-c3ccccc3)cc2)cc1,103% (inactive)
9,COc1cccc(-c2nn(C(C)(C)C)cc2-c2ccnc(NCCCNS(=O)(=O)c3ccc(C)cc3)c2)c1,101% (inactive)
10,CC(C)n1c(/C=C/[C@@H](O)C[C@@H](O)CC(=O)O)c(-c2ccc(F)cc2)c2ccccc21,60.6% (inactive)
11,N#Cc1c(-c2ccc(Cl)cc2)nc(N/N=C/c2cccc(Br)c2)nc1N1CCOCC1,101% (inactive)
12,COc1ccc(-c2nc3ccc(-c4nc5ccc(N6CCN(c7ccncc7)CC6)cc5[nH]4)cc3[nH]2)cc1OC,39.4% (inactive)
13,CSc1nc(NCc2ccccc2)c(C#N)c(-c2cccc([N+](=O)[O-])c2)n1,95.8% (inactive)
14,O=C(/C=C/c1cccc(Cl)c1)c1ccc(O)c(CN2CCN(c3cc4c(cc3F)c(=O)c(C(=O)O)cn4C3CC3)CC2)c1,34% (inactive)
15,CC1(C)CC[C@]2(C(=O)Nc3ccccn3)CC[C@]3(C)C(=CC[C@@H]4[C@@]5(C)C/C(=C/c6cccnc6)C(=O)C(C)(C)[C@@H]5CC[C@]43C)[C@H]2C1,42.2% (inactive)
16,COC(=O)[C@]12CCC(C)(C)C[C@H]1[C@H]1C(=O)C[C@@H]3[C@@]4(C)c5c([nH]c6ccccc6c5=O)C(C)(C)[C@@H]4CC[C@@]3(C)[C@]1(C)CC2,76.4% (inactive)
17,CC1=CC(=NN=c2cc(C)n([O-])c(C)c2)C=C(C)[N+]1=O,75.1% (inactive)
18,CCC(=O)c1ccc(Cl)s1,90.5% (inactive)
19,Cn1c(=O)c2c(nc3n(-c4ccc(Cl)cc4Cl)c(Sc4nc(-c5ccccc5)c(C#N)c(=O)[nH]4)cn23)n(C)c1=O,72.6% (inactive)
